Read-out in assay [1]: ABC Transporter (ABCB11), ABCB11 (gene 8647)
Description: CLD_ABCB11_6hr: CellzDirect (CLD) Gene Expression Assay for ABC Transporter (ABCB11) at 6 hours (AID 2283675).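 Note: hits raise ABCB11 mRNA level so AC50 marks induction.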 Put shortly: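 Read-out was ABCB11 mRNA gain of signal by quantitative nuclease protection assay, relative to 0.2% DMSO vehicle, 6 h post-dose. Cells were primary human hepatocytes from two donors, treated across multiple concentrations; phase-contrast cytotoxicity noted yes/no.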

The nature of assay [2]: CLD_ACTIN_6hr: CellzDirect (CLD) Gene Expression Assay for Baseline Control (Actin) at 6 hours (AID 2283676).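 Note: active means increased actin mRNA relative to DMSO vehicle.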 Summed up: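 Baseline actin transcript level measured by qNPA (S1 nuclease protection, chemiluminescence) in human hepatocyte cultures 6 h after chemical exposure; 0.2% DMSO vehicle as reference, cytotoxicity noted from morphology.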
Read-out in assay [3]: Cytochrome P450 2C19 (Homo sapiens) (UniProt P33261)
Description: CLD_CYP2C19_6hr: CellzDirect (CLD) Gene Expression Assay for xenobiotic metabolism (CYP2C19) at 6 hours (AID 2283678). Summed up:
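CYP2C19 transcript induction was quantified by quantitative nuclease protection assay with chemiluminescent read-out, 6 h after dosing. Cells were primary human hepatocytes from two donor preparations, given fresh dosing solutions daily in 0.2% DMSO vehicle. Activity was relative to DMSO.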

Assay [4] can be described thus: CCTE_Padilla_ZF_144hpf_TERATOSCORE: (Legacy) CCTE's 144 Hour Post-fertilization zebrafish Assay Teratoscore, Padilla Lab (AID 2283679; active = hit-call score of the fitted dose curve at least 0.9, where 1 is the maximum; inactive = score below 0.9;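 for AC50: zebrafish embryos with chorions exposed by immersion from 6-8 hpf to 5 dpf with daily renewal; teratogenicity score from eye scoring of death hatching and malformations at 144 hpf; higher score means more developmental defects relative to DMSO baseline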). Put shortly: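 Larvae scored by eye at 144 hpf for death, hatching and malformations after a day in clean Hanks'. Before that, daily-renewed exposure at 80 uM (0.4% DMSO, 26C) from roughly 6-8 hpf through 5 dpf, 4 embryos per chemical.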

Read-out in assay [5]: Cytochrome P450 2B6 (Homo sapiens) (UniProt P20813)
Briefly: CLD_CYP2B6_24hr: CellzDirect (CLD) Gene Expression Assay for xenobiotic metabolism (CYP2B6) at 24 hours (AID 2283686). Summed up:
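qNPA chemiluminescent measurement of mRNA at 24 hours in human primary hepatocyte cultures from two donor preparations, with daily fresh dosing and 0.2% DMSO vehicle as baseline. Morphology-based cytotoxicity flagged yes/no.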

Read-out in assay [6]: glucuronosyltransferase (UGT1A1), UGT1A1 (gene 54658)
Briefly: CLD_UGT1A1_24hr: CellzDirect (CLD) Gene Expression Assay for glucuronosyltransferase (UGT1A1) at 24 hours (AID 2283696). Summed up: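 UGT1A1 transcript induction was measured by quantitative nuclease protection assay (chemiluminescence) in human hepatocyte cultures 24 h after daily fresh dosing, with 0.2% DMSO as vehicle and baseline.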

Read-out in assay [7]: Cytochrome P450 2B6 (Homo sapiens) (UniProt P20813)
Description: CLD_CYP2B6_48hr: CellzDirect (CLD) Gene Expression Assay for xenobiotic metabolism (CYP2B6) at 48 hours (AID 2283699).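 Note: actives raise transcript level above DMSO so potency reflects induction.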 Summed up: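 CYP2B6 transcript induction, read by quantitative nuclease protection (S1 digestion, chemiluminescent detection) 48 h after dosing, is fitted upward against 0.2% DMSO. Cultured human liver primary cells, two donor preparations, received fresh chemical daily over multiple concentrations.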

Read-out in assay [8]: xenobiotic metabolism (CYP1A2), CYP1A2 (gene 1544)
Briefly: CLD_CYP1A2_48hr: CellzDirect (CLD) Gene Expression Assay for xenobiotic metabolism (CYP1A2) at 48 hours (AID 2283703). Put shortly:
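Cytotoxicity was flagged yes/no from morphology, while CYP1A2 transcript induction was detected by qNPA chemiluminescence after a 48-hour exposure. Human primary hepatocyte cultures from separate donors received fresh dosing solutions daily over two days, with 0.2% DMSO as vehicle and baseline.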

Read-out in assay [9]: Broad substrate specificity ATP-binding cassette transporter ABCG2 (Homo sapiens) (UniProt Q9UNQ0)
Briefly: CLD_ABCG2_48hr: CellzDirect (CLD) Gene Expression Assay for ABC Transporter (ABCG2) at 48 hours (AID 2283704). Put shortly: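 ABCG2 transcript measured at 48 h by quantitative nuclease protection (chemiluminescent) and fitted for increase relative to 0.2% DMSO. Hepatocyte cultures from separate donors got fresh compound daily over two days; morphology annotated cytotoxicity.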

Read-out in assay [10]: xenobiotic metabolism (CYP1A1), CYP1A1 (gene 1543)
Description: CLD_CYP1A1_48hr: CellzDirect (CLD) Gene Expression Assay for xenobiotic metabolism (CYP1A1) at 48 hours (AID 2283705). Summed up:
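CYP1A1 transcript measured by quantitative nuclease protection (chemiluminescent) 48 h after two daily treatments of human hepatocyte cultures, versus 0.2% DMSO. Morphology-based cytotoxicity flags accompany data; two donor preparations used.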

Read-out in assay [11]: Glyceraldehyde-3-phosphate dehydrogenase (Homo sapiens) (UniProt P04406)
Description: CLD_GAPDH_48hr: CellzDirect (CLD) Gene Expression Assay for Baseline Control (Glyceraldehyde 3-phosphate dehydrogenase) at 48 hours (AID 2283706).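 Note: active means higher GAPDH mRNA than DMSO vehicle.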 Summed up: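 GAPDH baseline-control readout: qNPA chemiluminescent mRNA quantitation in human liver primary cells 48 h after daily dosing on two consecutive days, vehicle 0.2% DMSO; gain of signal fitted against DMSO, cytotoxicity flagged by phase-contrast morphology.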

Read-out in assay [12]: organic anion transporter (SLCO1B1), SLCO1B1 (gene 10599)
Description: CLD_SLCO1B1_48hr: CellzDirect (CLD) Gene Expression Assay for organic anion transporter (SLCO1B1) at 48 hours (AID 2283707). Summed up:
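SLCO1B1 transcript quantified by qNPA with chemiluminescent readout after 48 h of once-daily chemical exposure. Cultured human primary hepatocytes came from two donors, with 0.2% DMSO vehicle; positive-direction fitting against DMSO, cytotoxicity flagged by morphology.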

Read-out in assay [13]: Cytochrome P450 2B6 (Homo sapiens) (UniProt P20813)
Briefly: CLD_CYP2B6_6hr: CellzDirect (CLD) Gene Expression Assay for xenobiotic metabolism (CYP2B6) at 6 hours (AID 2283677).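 Note: actives raise CYP2B6 transcript above DMSO baseline so AC50 marks an inducer.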 Put shortly: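 CYP2B6 transcript levels, read by chemiluminescent qNPA, were fitted for increase versus DMSO baseline; cultured human liver hepatocytes from two donor preparations were harvested 6 h after exposure to test chemicals at multiple concentrations.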

Read-out in assay [14]: Cytochrome P450 3A4 (Homo sapiens) (UniProt P08684)
Briefly: CLD_CYP3A4_48hr: CellzDirect (CLD) Gene Expression Assay for xenobiotic metabolism (CYP3A4) at 48 hours (AID 2283698). Put shortly: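 CYP3A4 induction read by qNPA chemiluminescence after 48 h, with fresh dosing solutions on consecutive days, in cultured human hepatocytes (two donors). Vehicle 0.2% DMSO as baseline; microscopy-based cytotoxicity annotated yes/no alongside data.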

Read-out in assay [15]: Glyceraldehyde-3-phosphate dehydrogenase (Homo sapiens) (UniProt P04406)
Description: CLD_GAPDH_6hr: CellzDirect (CLD) Gene Expression Assay for Baseline Control (Glyceraldehyde 3-phosphate dehydrogenase) at 6 hours (AID 2283681).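 Note: active means increased signal relative to DMSO vehicle.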 Put shortly:
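GAPDH baseline-control readout from qNPA (S1 nuclease digestion, probe hybridization, chemiluminescence) in lysates of cultured human hepatocytes harvested 6 h post-dosing. Chemicals tested at multiple concentrations versus 0.2% DMSO vehicle; microscopy-based cytotoxicity flagged yes/no.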

Read-out in assay [16]: ABC Transporter (ABCB11), ABCB11 (gene 8647)
Briefly: CLD_ABCB11_48hr: CellzDirect (CLD) Gene Expression Assay for ABC Transporter (ABCB11) at 48 hours (AID 2283697). Summed up: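 Induction of ABCB11 mRNA relative to 0.2% DMSO, measured at 48 h by qNPA chemiluminescence. Cultured human hepatocytes (two donors) received fresh dosing solutions at several concentrations on two consecutive days.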

This is an account of results in PubChem BioAssay (EPA / NIEHS).

Structures are written as SMILES. Where “and” joins values, the source holds several entries; their conditions need not be identical. Equal entries are not always repeated. Inconclusive results are not listed. Calls of active or inactive are those of the source. Rule for the calls, unless noted: active = hit-call score of the fitted dose curve at least 0.9, where 1 is the maximum; inconclusive = response in the unintended direction; inactive = score below 0.9.

Sequence of Glyceraldehyde-3-phosphate dehydrogenase (Homo sapiens) (P04406 whole entry, looked up): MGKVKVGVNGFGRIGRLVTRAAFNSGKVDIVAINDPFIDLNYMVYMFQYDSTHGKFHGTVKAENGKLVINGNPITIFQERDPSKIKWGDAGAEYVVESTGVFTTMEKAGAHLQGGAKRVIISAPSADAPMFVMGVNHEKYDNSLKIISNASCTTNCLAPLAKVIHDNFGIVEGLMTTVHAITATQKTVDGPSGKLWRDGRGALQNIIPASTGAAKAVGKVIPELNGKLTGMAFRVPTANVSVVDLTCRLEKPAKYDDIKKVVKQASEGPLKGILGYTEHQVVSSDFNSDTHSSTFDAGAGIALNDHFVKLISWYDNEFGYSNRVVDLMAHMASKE
Sequence of Cytochrome P450 3A4 (Homo sapiens) (P08684 whole entry, looked up): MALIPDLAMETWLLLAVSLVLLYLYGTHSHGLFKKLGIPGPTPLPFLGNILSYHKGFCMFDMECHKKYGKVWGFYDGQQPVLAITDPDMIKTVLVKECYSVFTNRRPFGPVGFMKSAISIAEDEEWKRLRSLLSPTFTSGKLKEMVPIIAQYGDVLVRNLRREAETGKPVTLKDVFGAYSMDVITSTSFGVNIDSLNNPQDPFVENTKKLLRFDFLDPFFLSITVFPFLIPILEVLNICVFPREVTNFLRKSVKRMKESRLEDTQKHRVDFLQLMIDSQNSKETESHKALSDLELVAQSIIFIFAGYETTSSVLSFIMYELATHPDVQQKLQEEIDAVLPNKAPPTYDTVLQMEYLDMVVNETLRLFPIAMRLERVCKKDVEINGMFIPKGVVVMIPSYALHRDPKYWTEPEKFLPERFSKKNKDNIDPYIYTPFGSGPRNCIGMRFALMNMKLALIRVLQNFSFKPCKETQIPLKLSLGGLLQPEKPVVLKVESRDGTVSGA
Sequence of Broad substrate specificity ATP-binding cassette transporter ABCG2 (Homo sapiens) (Q9UNQ0 whole entry, looked up): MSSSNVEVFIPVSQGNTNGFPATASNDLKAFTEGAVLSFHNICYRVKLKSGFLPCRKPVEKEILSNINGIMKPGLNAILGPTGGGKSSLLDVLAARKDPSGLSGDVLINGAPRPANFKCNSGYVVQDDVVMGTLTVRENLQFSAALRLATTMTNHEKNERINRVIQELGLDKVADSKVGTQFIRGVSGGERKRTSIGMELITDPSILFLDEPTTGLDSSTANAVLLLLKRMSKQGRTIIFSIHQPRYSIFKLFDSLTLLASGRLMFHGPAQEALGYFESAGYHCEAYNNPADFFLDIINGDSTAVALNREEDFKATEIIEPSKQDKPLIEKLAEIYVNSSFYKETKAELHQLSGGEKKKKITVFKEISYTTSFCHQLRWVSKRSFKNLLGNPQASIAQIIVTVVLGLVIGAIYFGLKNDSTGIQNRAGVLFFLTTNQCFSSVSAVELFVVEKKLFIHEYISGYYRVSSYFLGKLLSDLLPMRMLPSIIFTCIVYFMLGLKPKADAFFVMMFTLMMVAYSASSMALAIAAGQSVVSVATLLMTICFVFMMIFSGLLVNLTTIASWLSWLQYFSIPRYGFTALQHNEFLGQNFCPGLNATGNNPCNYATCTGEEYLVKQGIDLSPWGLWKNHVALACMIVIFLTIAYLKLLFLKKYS
Sequence of Cytochrome P450 2C19 (Homo sapiens) (P33261 whole entry, looked up): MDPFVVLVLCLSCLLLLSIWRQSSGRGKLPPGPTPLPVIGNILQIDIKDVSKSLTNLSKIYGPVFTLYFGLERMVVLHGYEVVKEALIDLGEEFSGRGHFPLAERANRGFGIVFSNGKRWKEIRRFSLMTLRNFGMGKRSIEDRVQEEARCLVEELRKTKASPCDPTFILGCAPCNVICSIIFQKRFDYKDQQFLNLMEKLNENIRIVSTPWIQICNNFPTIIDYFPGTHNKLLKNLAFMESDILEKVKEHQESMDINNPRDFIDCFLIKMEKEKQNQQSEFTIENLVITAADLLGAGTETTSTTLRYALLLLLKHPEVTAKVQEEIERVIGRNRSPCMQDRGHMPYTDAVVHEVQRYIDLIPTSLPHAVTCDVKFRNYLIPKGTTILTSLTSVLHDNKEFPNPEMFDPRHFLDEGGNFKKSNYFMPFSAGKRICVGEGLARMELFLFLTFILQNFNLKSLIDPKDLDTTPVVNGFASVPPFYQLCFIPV

For `COC(=O)c1ccccc1CS(=O)(=O)NC(=O)Nc1nc(OC)cc(OC)n1`, the compound was called inactive in [1], in assay [2], in assay [3], in assay [4], in assay [5] and in assay [6]. The call in assay [7], in assay [8], in assay [9], in assay [10], in assay [11] and in [12] was inactive.

Take `ClC1C(Cl)C(Cl)C(Cl)C(Cl)C1Cl` (stereo not drawn): the outcome in assay [2], in assay [6] and in assay [9] was inactive. Also, the AC50 in assay [13] was 1.43 µM (active); in [4], 42.6 µM (active); in assay [5], 1.39 µM (active); in assay [7], 0.0441 µM (active).

`Cc1[nH]c(=O)n(C(C)(C)C)c(=O)c1Cl`: the call in [13], in assay [3], in assay [4], in assay [5], in assay [6] and in assay [14] was inactive. Besides, the compound was called inactive in assay [8]. In [7], the half-maximal activity concentration (AC50) is 4.85 µM (active).

On to `CC1(C)C(C=C(Cl)Cl)C1C(=O)OC(C#N)c1ccc(F)c(Oc2ccccc2)c1` (stereo not drawn), for which the compound was called inactive in [1], in assay [3], in assay [15], in [5], in assay [6] and in assay [8]. Moreover, in assay [10], the compound was classed as inactive. Further, the values for the concentration at half-maximal activity (AC50) in assay [4], in assay [14] and in assay [7] were 0.345 µM (active), 6.91 µM (active) and 7.55 µM (active), respectively.

Take `COP(=O)(OC)OC=C(Cl)Cl`: the compound was called inactive in assay [1], in [2], in assay [15], in assay [5], in [6] and in [16]. Besides, the result in assay [14], in [7], in [8], in assay [9], in [10] and in [11] was inactive. Also, the outcome in assay [12] was inactive. Besides, the AC50 in assay [13] was 1.89 µM (active); in assay [4] it was 53.8 µM (active).

As to `Oc1ccc(Cl)cc1Cc1ccccc1`, the compound was classed as inactive in [2], in assay [3], in assay [15], in assay [5], in assay [6] and in assay [16]. For the same compound, the compound was called inactive in [7], in assay [9], in [11] and in assay [12]. Also, the AC50 in [4] is 5.12 µM (active) and 9.81 µM (active) and 9.21 µM (active).
